Here are results for 13 compounds from PubChem BioAssay.

Assay [1] in a line: inhibitors of TNFa-induced NFkB p65 translocation, primary screen, imaging, HUVEC, MLSMR starter and 10KST1 sets (AID 438;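 active = inhibition above 20% together with a positive visual image hit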;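 also: compound added about 3h40 before a 20 min TNFalpha stimulation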;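 as to inhibition: signal is the nuclear over cytoplasmic p65 intensity ratio per well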). To be noted: HUVEC TNFa-induced p65 nuclear translocation; cell count: measured here: nuclei count (cytotoxicity indicator), at 2.08 µM; inhibition: at 2 µM, stronger effect = higher value, 0% TNFa-plus-vehicle, 100% no-TNFa wells.
Assay [2] in a line: inhibitors of mutant huntingtin aggregation, primary screen, imaging, exon1htt(103Q)mCFP cells, high-content imaging (AID 483;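 active = visual image review flags a hit and inhibition of aggregation exceeds 20%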;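 also: compound exposure lasted 3 days before fixation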;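 as to nuclei count: percent of the per-plate median nuclei count of sample wells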). Particulars: exon1htt(103Q)mCFP cell line, aggregate imaging, at 2 µM; inhibition of aggregation: stronger effect = higher value; nuclei count: measured here: cell count, toxicity.
Assay [3] in a line: inhibitors of E-selectin induction by TNFa, primary screen, imaging, HUVEC, immunofluorescence, MLSMR starter and 10KST1 sets (AID 487;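 active = visually confirmed hit in the image check and inhibition above 20%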;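 as to inhibition: signal is fraction of cell area covered by stained E-selectin grains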;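 as to nuclei count: 100% = median nuclei count of all wells on the same plate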). Particulars: HUVEC TNFalpha-induced E-selectin immunofluorescence imaging, at 2 µM; inhibition: stronger effect = higher value; nuclei count: measured here: cell number, toxicity.
Assay [4] addresses Voltage-gated potassium channel subunit beta-2 (Rattus norvegicus) (UniProt P62483). Put plainly: KvBeta enzyme negative modulators, primary screen, biochemical, NADPH fluorescence (AID 622;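 active = fluorescence slope higher than the sample average by over 3 SD, cut at about -0.22 in these data, passing the limit was not always enough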;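 also: slope of raw intensity against log time taken from 70 to 1610 s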). To be noted: recombinant KvBeta, 4-cyanobenzaldehyde reduction, at 10 µM, stronger effect = higher value.
The target is the same in assay [5]. Briefly: KvBeta positive modulators, primary screen, biochemical, NADPH fluorescence (AID 623).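 Also: fluorescence intensity change per second fitted from 20 to 320 s.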 Particulars: Recombinant KvBeta, NADPH fluorescence decrease slope, 10 min; at 10 µM; stronger effect = lower value.
For assay [6], the target named is Alpha-2C adrenergic receptor (Homo sapiens) (UniProt P18825). Put plainly: modulators of alpha2C/GIRK thallium flux, primary screen, cell-based, HEK293 alpha2C/GIRK1/2 (AID 624;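 active = fluorescence slope after compound addition differing from the mean of all screened samples at 99.7% confidence, in either direction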;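 also: slope of fluorescence ratio to pre-addition baseline per second over 15 to 24 s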). Particulars: thallium flux BTC fluorescence, at 10 µM, actives lie on both sides.
Sequence of Alpha-2C adrenergic receptor (Homo sapiens) (P18825 whole entry, looked up): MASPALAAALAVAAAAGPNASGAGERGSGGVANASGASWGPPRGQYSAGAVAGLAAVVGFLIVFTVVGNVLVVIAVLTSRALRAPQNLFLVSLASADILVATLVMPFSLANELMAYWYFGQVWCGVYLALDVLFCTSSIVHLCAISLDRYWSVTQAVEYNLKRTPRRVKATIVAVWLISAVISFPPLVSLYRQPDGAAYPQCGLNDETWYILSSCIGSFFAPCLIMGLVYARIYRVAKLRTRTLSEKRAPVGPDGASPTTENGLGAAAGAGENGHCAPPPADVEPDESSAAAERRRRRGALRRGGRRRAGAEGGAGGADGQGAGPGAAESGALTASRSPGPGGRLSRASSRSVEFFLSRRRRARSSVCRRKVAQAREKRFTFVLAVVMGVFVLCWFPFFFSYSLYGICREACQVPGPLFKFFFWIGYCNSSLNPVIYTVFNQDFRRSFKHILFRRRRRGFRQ
The nature of assay [7]: inhibitors of Sendai virus-induced IRF3 signaling, primary screen, TLR/RLR signaling modifier project, cell-based, Sendai virus stimulus, luciferase, 10K MLSCN set (AID 602276;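 active = inhibition at or above 50% at 10 µM; inactive = inhibition below 50%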;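 also: firefly luciferase from ISG56 promoter only with Renilla not read in this screen; 0% = Sendai virus plus DMSO and 100% = medium plus DMSO without virus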). To be noted: HEK293 RL24 IRF3 luciferase reporter, at 10 µM, stronger effect = higher value. A general note: A reporter such as luciferase makes a cellular process visible.
The nature of assay [8]: inhibitors of poly I:C-induced TLR3 signaling, primary screen, cell-based, poly I:C stimulus, luciferase, 10K MLSCN set (AID 602277;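 active = inhibition of the reporter signal at or above 50%; inactive = inhibition below 50%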). To be noted: HEK293-TLR3 RL24 IRF3 luciferase reporter, at 10 µM, stronger effect = higher value.

Active and inactive are the calls of the source.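 The calls were made as follows, unless noted: active = NADPH fluorescence slope more negative than the mean of all samples by about 3 SD, 99.7% confidence; inactive = the rest.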

Sequence of Voltage-gated potassium channel subunit beta-2 (Rattus norvegicus) (P62483 whole entry, looked up): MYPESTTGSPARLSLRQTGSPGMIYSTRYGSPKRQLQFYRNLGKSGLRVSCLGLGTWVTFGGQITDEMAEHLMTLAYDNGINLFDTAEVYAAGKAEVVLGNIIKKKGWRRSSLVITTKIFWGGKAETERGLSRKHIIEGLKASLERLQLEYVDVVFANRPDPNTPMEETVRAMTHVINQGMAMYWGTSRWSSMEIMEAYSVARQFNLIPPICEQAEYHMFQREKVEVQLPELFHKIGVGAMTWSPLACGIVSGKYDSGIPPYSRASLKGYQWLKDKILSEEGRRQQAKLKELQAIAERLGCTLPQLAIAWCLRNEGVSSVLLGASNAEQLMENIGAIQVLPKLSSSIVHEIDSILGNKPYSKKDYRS

`CCn1c(SCC(=O)Nc2ccc(C(=O)OC)cc2)nnc1-c1cccs1`: in assay [1], the cell count was determined as 654. Also, the inhibition (usually the drop in the measured response relative to a control, in per cent) was 11.5% (inactive) in assay [1], 42.7% (inactive) in assay [3], 14.1% (inactive) in assay [7] and 12.6% (inactive) in assay [8]. Also, the inhibition of aggregation in assay [2] is 24.6% (inactive). Besides, the nuclei count came out at 110% in assay [2] and 106% in assay [3]. In addition, the fluorescence slope in assay [4] is -0.379 (inactive). Moreover, the NADPH fluorescence slope in assay [5] is -5.2e-05 (inactive). Also, in assay [6], the slope is 0.00499 (inactive).
As for `O=C(COC(=O)C1CCN(S(=O)(=O)c2cccs2)CC1)c1cc2ccccc2o1`, in assay [1], the cell count came out at 536. Besides, the inhibition was -8.3% (inactive) in assay [1], -97.6% (inactive) in assay [3], 12.4% (inactive) in assay [7] and 31.7% (inactive) in assay [8]. For the same compound, in assay [2], the inhibition of aggregation was -0.1% (inactive). Moreover, the nuclei count in assay [2] worked out at 98.7%; in assay [3], 112%. For the same compound, the fluorescence slope in assay [4] is -0.501 (inactive). Moreover, the NADPH fluorescence slope in assay [5] is -1.4e-05 (inactive). In addition, the slope in assay [6] is 0.00534 (inactive).
`COc1ccc(-n2c(Cc3cccn3C)nnc2SCC(=O)Nc2cccc(C)c2C)cc1`: in assay [1], the cell count amounted to 816. The inhibition in assay [1] was 4.6% (inactive); in assay [3], -26.4% (inactive); in assay [7], 0.797% (inactive); in assay [8], 27.3% (inactive). Also, the inhibition of aggregation in assay [2] is 4.2% (inactive). The nuclei count in assay [2] is 105%; in assay [3], 110%. Moreover, the fluorescence slope in assay [4] is -0.596 (inactive). For the same compound, the NADPH fluorescence slope in assay [5] was -4.5e-06 (inactive). Moreover, the slope in assay [6] was 0.00595 (inactive).
In the case of `CC(C)(Oc1ccc(Cl)cc1)C(=O)NC1CCSC1=O` (stereo not drawn), the cell count in assay [1] worked out at 620. Moreover, the inhibition is -7.5% (inactive) in assay [1], -63.4% (inactive) in assay [3], 10.9% (inactive) in assay [7] and 15.9% (inactive) in assay [8]. The inhibition of aggregation in assay [2] was -23.8% (inactive). The nuclei count in assay [2] stood at 112%; in assay [3] it was 103%. Moreover, the fluorescence slope in assay [4] was -0.502 (inactive). Moreover, in assay [5], the NADPH fluorescence slope is -2.8e-05 (inactive). Moreover, the slope in assay [6] is 0.00406 (inactive).
Turning to `Cc1ccc(NC(=O)CN2CC(C)SC2=NC2CCCCC2)cc1` (stereo not drawn), the cell count in assay [1] stood at 519. Besides, the inhibition in assay [1] is 10.1% (inactive); in assay [3] it was -38.8% (inactive); in assay [7], 17.3% (inactive); in assay [8] it was 13.9% (inactive). Further, the inhibition of aggregation in assay [2] was -7.2% (inactive). The nuclei count in assay [2] was 109%; in assay [3] it was 112%. In assay [4], the fluorescence slope was -0.514 (inactive). Further, the NADPH fluorescence slope in assay [5] is -4.1e-05 (inactive). Also, in assay [6], the slope was 0.00585 (inactive).
For `CN1CCN(CCCNC(=O)Cn2ncc3c4ccccc4n(C)c3c2=O)CC1`, the cell count in assay [1] stood at 479. Moreover, the inhibition in assay [1] was -2.6% (inactive); in assay [3], -69.4% (inactive); in assay [7], -10.3% (inactive); in assay [8] it was 35.3% (inactive). For the same compound, in assay [2], the inhibition of aggregation was -7.2% (inactive). Besides, the figures for the nuclei count in assay [2] and in assay [3] were 98% and 100%, respectively. Besides, the fluorescence slope in assay [4] is -0.615 (inactive). Also, the NADPH fluorescence slope in assay [5] was -1.6e-07 (inactive). For the same compound, the slope in assay [6] is 0.0065 (inactive).
Consider `CCOC(=O)C1CCN(C(=O)COc2ccc(S(=O)(=O)NC(C)C)cc2Cl)CC1`, for which the cell count in assay [1] came to 718. In addition, the inhibition in assay [1] was 1.5% (inactive); in assay [3], -3.9% (inactive); in assay [7], 12% (inactive); in assay [8], 9.55% (inactive). Also, in assay [2], the inhibition of aggregation is 9% (inactive). Further, the nuclei count in assay [2] came to 109%; in assay [3], 97.5%. The fluorescence slope in assay [4] was -0.46 (inactive). Further, the NADPH fluorescence slope in assay [5] is -1.1e-05 (inactive). For the same compound, the slope in assay [6] is 0.00357 (inactive).
Consider `CCc1ccccc1N1CC23C=CC(O2)C(C(=O)O)C3C1=O` (stereo not drawn), for which the cell count in assay [1] was 591. Also, the inhibition was -3.4% (inactive) in assay [1], -23.4% (inactive) in assay [3], 12.3% (inactive) in assay [7] and 36.8% (inactive) in assay [8]. Further, in assay [2], the inhibition of aggregation is -8.2% (inactive). The values for the nuclei count in assay [2] and in assay [3] were 103% and 105%, respectively. In assay [4], the fluorescence slope is -0.515 (inactive). The NADPH fluorescence slope in assay [5] is -2.2e-05 (inactive). For the same compound, in assay [6], the slope is 0.00685 (inactive).
On to `C[C@@H]1C[C@H](O)c2cc(Cl)ccc2N1`, for which the cell count in assay [1] came out at 404. The inhibition in assay [1] was -7.2% (inactive); in assay [3] it was -39.2% (inactive); in assay [7], 11% (inactive); in assay [8], 27.1% (inactive). For the same compound, the inhibition of aggregation in assay [2] was 17.5% (inactive). Further, the nuclei count in assay [2] is 97.5%; in assay [3], 114%. The fluorescence slope in assay [4] was -0.594 (inactive). Moreover, the NADPH fluorescence slope in assay [5] is -1.8e-05 (inactive). The slope in assay [6] is 0.0061 (inactive).
As for `COCCCNC(=O)CSc1ccc(Cl)cc1`, the cell count in assay [1] stood at 378. The inhibition was -1.8% (inactive) in assay [1], 10.2% (inactive) in assay [3], 1.1% (inactive) in assay [7] and 10.8% (inactive) in assay [8]. Moreover, the inhibition of aggregation in assay [2] is -3.3% (inactive). For the same compound, the nuclei count came to 93.9% in assay [2] and 80% in assay [3]. Besides, in assay [4], the fluorescence slope is -0.377 (inactive). Also, the NADPH fluorescence slope in assay [5] was -5e-05 (inactive). Further, the slope in assay [6] was 0.00511 (inactive).
Take `CC1=C(C(=O)OCc2ccccc2)C(c2ccc(C)o2)C2=C(CCCC2=O)N1` (stereo not drawn): the cell count in assay [1] came to 745. The inhibition was 1.9% (inactive) in assay [1], 29.9% (inactive) in assay [3], 2.43% (inactive) in assay [7] and 15.6% (inactive) in assay [8]. For the same compound, the inhibition of aggregation in assay [2] is 14.6% (inactive). For the same compound, the nuclei count in assay [2] was found to be 101%; in assay [3], 97%. For the same compound, the fluorescence slope in assay [4] was -0.466 (inactive). Further, the NADPH fluorescence slope in assay [5] is -3.8e-05 (inactive). Moreover, the slope in assay [6] is 0.00603 (inactive).
As to `Cc1ccc(-c2oc3ccccc3c(=O)c2O)cc1`, in assay [1], the cell count is 559. Further, the inhibition is -12% (inactive) in assay [1], 2.6% (inactive) in assay [3], -10.6% (inactive) in assay [7] and -26.8% (inactive) in assay [8]. Besides, in assay [2], the inhibition of aggregation is -15.8% (inactive). Moreover, the nuclei count in assay [2] amounted to 15.8%; in assay [3], 105%. For the same compound, the fluorescence slope in assay [4] was -0.0172 (active). Moreover, in assay [5], the NADPH fluorescence slope was -2.7e-06 (inactive). Further, the slope in assay [6] was 0.00718 (inactive).
For the compound `CCOC(=O)c1cc(C(C)(C)C)oc1CN`, the cell count in assay [1] amounted to 667. In addition, the inhibition was -1% (inactive) in assay [1], -1.1% (inactive) in assay [3], 15.2% (inactive) in assay [7] and 21.7% (inactive) in assay [8]. In addition, the inhibition of aggregation in assay [2] is 1.2% (inactive). Moreover, the figures for the nuclei count in assay [2] and in assay [3] were 98.7% and 102%, respectively. Further, the fluorescence slope in assay [4] is -0.495 (inactive). In assay [5], the NADPH fluorescence slope is -4.4e-05 (inactive). For the same compound, in assay [6], the slope was 0.00475 (inactive).
